A selection: hits, their analogues and other compounds. The true share with any hit is near 2.9%.
IP6K1 inh – Primary qHTS assay for small molecule inhibitors of Inositol hexaphosphate kinase 1 (IP6K1). Inositol hexakisphosphate kinase 1 (Homo sapiens), Q92551. IP6K1 kinase, ADP-Glo luminescence, 2 h; active compounds read low. activity change, % (series mostly up to about 58 µM). hit rate 0.81% among 140,000. AID 1645851, 2021; in the data active = activity change below about -25%; note: % is set by controls: 0 for no effect and ±100 for the full control effect
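ADP-Glo luminescence measures ADP made by human IP6K1 during a 2 h RT reaction with ATP/IP6 (mix at 1.3 mM/130 uM); top library doses 57.5 and 19.1 uM final.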
KDM5B inh – Primary screen for KDM5B Histone Demethylases FDH-coupled qHTS | hit rate 2.6% among 220,000 | Potency, µM (series often up to 57.7 µM), actives largely listed as inhibitors | AID 1347165, 2019 | KDM5B demethylase, FDH-coupled NADH fluorescence (FDH is formaldehyde dehydrogenase); note: potency is the fitted concentration of half-maximal effect; 0% is about no effect; nearly all actives have a fitted effect of over 70% in size
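Coupled FDH/NAD⁺ fluorescence readout. KDM5BΔAP 200 nM final; compound titration, 10 min RT preincubation; substrate mix 12.5 µM H3K4me3, 25 µM 2-OG, 50 µM Fe(II), 100 µM ascorbate, 0.25 mM NAD⁺, 0.25 U/mL FDH; ΔRFU over 30 min.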
HEK293 viab – GF-AFC viability counterscreen for inhibitors of alpha-synuclein gene (SNCA) expression | HEK-293-SNCA-luc viability, GF-AFC fluorescence, 24 h | Potency, µM (doses to about 57.1 µM), for inactives: top-dose activity change, negative = cytotoxicity, actives largely listed as cytotoxic | hit rate 0.12% among 150,000;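 note: potency is the fitted concentration of half-maximal effect; 0% = DMSO-treated cells and -100% = medium-only wells without cells; nearly all actives have a fitted effect of over 30% in size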
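HEK-293-SNCA-luc cells (1500/well) plated 24 h, then exposed 24 h to a dilution series; GF-AFC added 30 min at 37C, fluorescence 405/540 nm; normalised to medium-only and DMSO wells, Hill fit.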
SNCA expr inhib – Primary qHTS assay for inhibitors of alpha-synuclein gene (SNCA) expression. HEK-293 SNCA-luciferase knock-in, luminescence, 24 h. Potency, µM (top dose mostly 57.2 µM), for inactives: at the highest dose activity change, negative = inhibition, hits mostly inhibitors. hit rate 0.17% among 140,000. AID 1671194, 2021;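 note: potency is the fitted concentration of half-maximal effect; plate controls were DMSO cells for no effect and cell-free wells for full effect; nearly all actives have a fitted effect of over 45% in size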
Active calls of the source: *; i = inactive; ? = inconclusive; / = no result shown; ! = not active in a repeat; [ ] = dose if it differs, or a comment. Unless noted, calls come from the whole dose curve; as a rule, active = well fitted curve in the direction sought with a large enough effect; inconclusive = small, poorly fitted or top-dose-only effect, or another doubt; inactive = no such curve, though single readings can be large; an effect the other way counts as inactive or inconclusive.

SMILES | IP6K1 inh | KDM5B inh | HEK293 viab | SNCA expr inhib
CO[C@@H]1C[C@H](O[C@H]2CC[C@@]3(C)C(CCC4C3CC[C@]3(C)[C@@H](C5=CC(=O)OC5)[C@@H](OC(C)=O)CC43O)C2)O[C@H](C)[C@@H]1O[C@H]1O[C@H](CO[C@@H]2O[C@H](CO)[C@@H](O)[C@H](O)[C@H]2O)[C@@H](O)[C@H](O)[C@H]1O (stereo partly drawn) | 9 | / | -33%[12.5 µM] | /
COc1ccc([C@@H]2CN(C(=O)Nc3ccc(C)cc3)[C@@H]3C4CCN(CC4)[C@@H]32)cc1 | 9 | i | 10% | 119%
O=C(C1CCCCC1)N1C[C@@H]2C[C@H](C1)c1ccc(C3CCCCC3)c(=O)n1C2 | 11 | ? | 1%[87.6 µM] | -3%[87.6 µM]
CCNC(=O)NC[C@H]1C[C@@H]2CCN1C[C@@H]2c1cc(-c2ccc(OC)c(OC)c2)nc(C)n1 | -10 | 18µM* | 3% | 3%
Cc1ccc(C(=O)NC[C@H]2C[C@@H]3CCN2C[C@@H]3c2cc(-c3cccs3)nc(C)n2)cc1 | 19 | 35µM* | ? | ?
Cc1ccccc1-c1ccc2n(c1=O)C[C@H]1C[C@@H]2CN(C(=O)c2cnccn2)C1 | 2 | i | 4%[87.6 µM] | 13%[87.6 µM]
O=C(c1ccc(F)cc1)N1C[C@@H]2C[C@H](C1)c1ccc(-c3cncnc3)c(=O)n1C2 | 0 | 40µM* | 2%[87.6 µM] | 22%[87.6 µM]
COc1cc2c(cc1OC1CCCC1)NC(=O)C21CCN(c2ccc(C#N)cn2)CC1 | -8 | 32µM* | 9%[87.6 µM] | 4%[87.6 µM]
O=C(c1ccccc1)N1C[C@@H]2C[C@H](C1)c1c(/C=C/c3ccc(Cl)cc3)ccc(=O)n1C2 | -3 | 35µM* | -12%[87.6 µM] | -26%[87.6 µM]
COc1ccc(-c2cc([C@H]3CN4CC[C@H]3C[C@@H]4CNC(=O)c3cccs3)nc(C)n2)cc1OC | 10 | 28µM* | 0% | 31%
CN1CCN(C(=O)Cc2c[nH]c3ncc(-c4ccccc4F)cc23)CC1 | -13 | 35µM* | 7%[87.6 µM] | 6%[87.6 µM]
O=C(c1ccccc1)N1C[C@@H]2C[C@H](C1)c1ccc(-c3cncnc3)c(=O)n1C2 | -6 | 40µM* | 0%[87.6 µM] | 1%[87.6 µM]
COc1cc2c(cc1OCC1CC1)NC(=O)C21CCN(c2nccc(C(F)(F)F)n2)CC1 | -17 | 22µM* | 0% | ?
CC(C)(C)CC(=O)N1C[C@@H]2C[C@H](C1)c1ccc(NC(=O)Nc3cccc(F)c3)c(=O)n1C2 | -14 | 28µM* | -3% | 62%
COCCN1C(=O)N(C)C(=O)C12CCN(Cc1c(C)noc1C)C2 (stereo not drawn) | 21 | / | -2% | 20%
ClC1=CC[C@@H]2CN(CCN3CCOCC3)C[C@@H]2C1 | / | i | / | /
O=C(O)CSC(c1ccccc1)c1ccc(Cl)cc1 (stereo not drawn) | / | i | / | /
COc1ccc(-c2cc3c(cn2)CN(C)CCN3)cc1OC | -10 | 35µM* | 13%[87.6 µM] | 160%[87.6 µM]
CC(=O)N1CCC2(C1)N=C(c1cccnc1)C(=O)N2 (stereo not drawn) | 1 | 35µM* | 10%[87.6 µM] | 7%[87.6 µM]
CCOC(=O)[C@@H]1[C@H]2c3ccccc3N(CCOC)C(=O)[C@H]2N(C(=O)C2CCC2)[C@@H]1c1ccccc1 | -7 | / | / | /
COCCC(=O)Nc1ccc2n(c1=O)C[C@H]1C[C@@H]2CN(CCCc2ccccc2)C1 | -2 | 32µM* | 2%[87.6 µM] | -19%[87.6 µM]
Cc1nc(-c2ccc(N(C)C)cc2)cc([C@H]2CN3CC[C@H]2C[C@@H]3CNC(=O)c2ccccc2)n1 | 2 | 25µM* | ? | ?
O[C@H]1COCCN(C2CCOCC2)C1 | 1 | ? | 6%[87.6 µM] | ?
O=S(=O)(NC[C@H]1C[C@@H]2CCN1C[C@@H]2CN1CCN(c2ncccn2)CC1)c1ccc(Cl)cc1 | -8 | i | 0% | 5%
CN(C(=O)C(c1ccccc1)c1ccccc1)[C@H](CN1CC[C@H](O)C1)c1ccccc1 | -8 | / | -12% | /
SMILES | IP6K1 inh | KDM5B inh | HEK293 viab | SNCA expr inhib
O=C(Nc1ccc(=O)n2c1[C@@H]1C[C@@H](CN(C(=O)Nc3ccc(F)cc3)C1)C2)c1ccco1 | 2 | i | -8% | -17%
Cc1nc(-c2ccco2)cc([C@H]2CN3CC[C@H]2C[C@@H]3CNC(=O)C2CCCCC2)n1 | -3 | 32µM* | -9%[87.6 µM] | -8%[87.6 µM]
CCCS(=O)(=O)NC[C@H]1C[C@@H]2CCN1C[C@@H]2c1cc(-c2ccc(OC)c(OC)c2)nc(C)n1 | 9 | 25µM* | -5% | -9%
CCOC(=O)CCNC(=O)N1[C@H]2CC[C@@H]1c1cnc(C)nc1C2 | -11 | i | -3% | -3%
COc1ccc(-c2cn(C[C@H]3CC4CCN3C[C@@H]4C(=O)NCc3ccc4c(c3)OCO4)nn2)cc1 (stereo partly drawn) | 11 | i | -2% | -25%
CN1CCN(C(=O)Cc2c[nH]c3ncc(-c4ccc(F)c(Cl)c4)cc23)CC1 | 1 | 40µM* | 2%[87.6 µM] | 5%[87.6 µM]
COc1ccc(C(=O)NC[C@H]2C[C@@H]3CCN2C[C@@H]3c2cc(-c3ccc(N(C)C)cc3)nc(C)n2)cc1 | -4 | 28µM* | -22% | ?
C[C@@]1(C(=O)O)CC[C@]2(C)CC[C@]3(C)C4=CC(=O)c5cc(O)c(O)cc5[C@]4(C)CC[C@@]3(C)[C@@H]2C1 | -11 | / | 3%[23.9 µM] | /
CN1CCN(C(=O)Cc2ccc(Cl)cc2Cl)CC1 | / | i | / | /
COc1ccc(-c2cc([C@H]3CN4CC[C@H]3C[C@@H]4CN)nc(C)n2)cc1OC | 6 | 40µM* | ? | 5%[87.6 µM]
Cc1ccccc1-c1ccc2n(c1=O)C[C@H]1C[C@@H]2CN(C(=O)Nc2ccc(Cl)cc2)C1 | -4 | 32µM* | -7%[87.6 µM] | -25%[87.6 µM]
C=C1[C@@H](C)[C@H]2[C@H](Cc3ccccc3)NC(=O)[C@]23OC(=O)/C=C/C(=O)CCC[C@@H](C)C/C=C/[C@H]3[C@@H]1O | -11 | / | 12µM* | /
O=C(NC[C@H]1C[C@@H]2CCN1C[C@@H]2CN1CCCCC1)c1ccc2c(c1)OCO2 | -11 | i | -16%[87.6 µM] | 22%[87.6 µM]
COc1ccc([C@@H]2CN(C(=O)C(=O)c3ccco3)[C@@H]3C4CCN(CC4)[C@@H]32)cc1 | 4 | i | 2% | 9%
CCOC(=O)[C@H]1CN(C(=O)c2cc3ccccc3s2)[C@]2(C)C(=O)N(C)c3ccccc3[C@H]12 | 26 | / | -15%[23.9 µM] | -4%[25.6 µM]
COc1ccc(OC)c(C2SCC(=O)Nc3c2c(C)nn3-c2ccccc2)c1 (stereo not drawn) | / | i | / | /
COc1cccc(Nc2cc3c(cn2)CN(C)CCN3)c1 | -2 | ? | -1%[87.6 µM] | 38%[87.6 µM]
CC[C@H]1C[C@H]2[C@@H]3CCC4=CC(=O)CC[C@@H]4[C@H]3CC[C@]2(C)[C@H]1O | -12 | / | 1% | 13%[25.6 µM]
CC(=O)N1CCC2(CC1)C(=O)NN=C2c1cccnc1 | 5 | i | 9%[87.6 µM] | -6%[87.6 µM]
N#C[C@H](O[C@@H]1O[C@H](CO[C@@H]2O[C@H](CO)[C@H](O)[C@H](O)[C@H]2O)[C@H](O)[C@H](O)[C@H]1O)c1ccccc1 | / | / | -9% | 10%
